Unmarked numbers belong to inactive results. Results filed as inconclusive are left out. Active and inactive are the calls of the source. Unless noted, calls come from the whole dose curve; as a rule, active = well fitted curve in the direction sought with a large enough effect; inconclusive = small, poorly fitted or top-dose-only effect, or another doubt; inactive = no such curve, though single readings can be large; an effect the other way counts as inactive or inconclusive.

The nature of experiment [1]: AP1 Signaling Pathway (AID 357; active = well fitted curve in either direction with a large enough effect, not every such curve was filed as active;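 note: ME-180 reporter cells stimulated with EGF at its EC50 level; % is set by controls: 0 for no effect and ±100 for the full control effect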). The note with it: ME-180 AP-1-bla reporter, EGF-induced, beta-lactamase ratio, 5 h; at 7.69 µM (top of the series) unless noted. An outline of the steps:
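A ratiometric CCF4 readout (405 nm excitation; 460 and 530 nm emission) quantified AP-1-driven beta-lactamase in ME-180 cells after 5 h with compound and EC50 EGF; AC50 values were derived for activators and inhibitors.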

The target in experiment [2] is Cytochrome P450 1A2 (Homo sapiens) (UniProt P05177). The experiment in a line: p450-cyp1a2 (AID 410; calls by dose curve; note: potency is the fitted concentration of half-maximal effect;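 for activity change, negative = inhibition: -100% = full effect of reference inhibitor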). The note with it: recombinant CYP1A2, luciferin-ME demethylation, luminescence; series mostly up to 11.4 µM. An outline of the steps:
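Human CYP1A2 (20nM) demethylated Luciferin-ME at its Km (100uM) in 100mM KPO4. After 10 min compound preincubation, NADPH regeneration ran the reaction 60 min at room temperature. Luciferin was read by luminescence, normalized to 57 uM furafylline.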

Experiment [3] in a line: NFAT Signaling Pathway (AID 444; active = well fitted curve in either direction with a large enough effect, not every such curve was filed as active;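 note: carbachol stimulus at about its EC50 of 1 µM final; % is set by controls: 0 for no effect and ±100 for the full control effect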). The note with it: Jurkat NFAT-bla M1, carbachol, beta-lactamase ratio, 5 h; at 7.69 µM (top of the series) unless noted. In a few lines: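 Jurkat cells with NFAT-driven β-lactamase reporter and co-expressed M1 receptor, stimulated with carbachol (final 1 uM, ~EC50), compound titration, 5 h at 37 °C. CCF4 loaded 1 h at RT; 460/530 nm ratio gave %activity and AC50.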

Experiment [4] in a line: Stat Signaling Pathway (AID 446; active = well fitted curve in either direction with a large enough effect, not every such curve was filed as active;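 note: ME-180 cervical cancer cells given 40 pM IL-6 alongside compound; SIE-controlled beta-lactamase reporter measured as 460/530 nm FRET emission ratio; % is set by controls: 0 for no effect and ±100 for the full control effect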). The note with it: ME-180 SIE beta-lactamase reporter, IL-6 stimulated, 5 h; at 7.69 µM (top of the series) unless noted. In a few lines: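 ME-180 SIE-bla cells; overnight plating; cpd + IL-6 40 pM, 5 h, 37 C; LiveBLAzer 2.5 h RT; 460/530 nm emission ratio. Normalized to 300 pM IL-6 and 125 nM JAK inhibitor controls.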
The target in experiment [5] is Glucocorticoid receptor (Homo sapiens) (UniProt P04150). Put plainly: GR-EFC Redistribution (AID 451; calls by dose curve; note: potency is the fitted concentration of half-maximal effect). Particulars: CHO-K1 GR-EFC translocation, beta-gal luminescence, 2 h. In a few lines:
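CHO-K1 cells expressing nuclear EA and GR-ED fragments of b-gal; compounds titrated up to 46 uM final, 2 h at 37 C. GR nuclear translocation read as complemented b-gal luminescence after 1 h RT detection.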

Experiment [6] has as its target 3',5'-cyclic-AMP phosphodiesterase 4B (Homo sapiens) (UniProt Q07343). The experiment in a line: qHTS Assay for Inhibitors of PDE-IV (AID 607; active = well fitted activation curve with a large enough effect in the main read-out, with a control signal flat, not every such curve was filed as active; note: % of control where 0% means no effect). The note with it: HEK293 ACTOne CNG channel cells, membrane potential fluorescence; series mostly up to 22.9 µM. In a few lines:
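ACTOne HEK293 cells carry a modified cAMP-gated CNG channel and express endogenous PDE4; plated 1000 cells/well, compounds up to 22.9 uM final. Membrane-potential dye fluorescence (ex 535/em 590) was read; parental cells received 10 uM forskolin + 100 uM RO 20-1724.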
(Quantitative high-throughput screening tests each substance at several concentrations.)

A short description of experiment [7]: qHTS Assay for Identification of Small Molecule Agonists for Thrombopoietin (TPO) Signaling Pathway (AID 917). Note: % is set by controls: 0 for no effect and ±100 for the full control effect. The note with it: TPO signaling pathway reporter cells, agonist qHTS, stimulated with TPO at its EC50; series mostly up to 38.5 µM. An outline of the steps: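 Reporter: GpIIb promoter–luciferase in murine Ba/F3 expressing human TPO receptor. Pre-starved of IL-3 overnight; compounds with 26 pM TPO, 24 hrs, 37 C/5% CO2; luminescence read.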

Experiment [8] has as its target Pyruvate kinase (Leishmania mexicana) (UniProt Q27686). Put plainly: qHTS Validation Assay for Inhibitors of Leishmania Mexicana Pyruvate Kinase (AID 945).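 Note: 0% = DMSO only neutral control wells.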 The note with it: purified L. mexicana pyruvate kinase, enzyme activity, E451W mutant enzyme; series mostly up to 57.5 µM. An outline of the steps: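 The enzyme is a highly purified E451W mutant of LmPYK used at 0.2 nM. It converts 0.5 mM PEP and 0.1 mM ADP over 1 h at room temperature; product ATP is quantified by luciferase luminescence relative to DMSO controls.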

For experiment [9], the target named is Pyruvate kinase PKM (Homo sapiens) (UniProt P14618). Put plainly: qHTS Assay for Activators of Human Muscle Pyruvate Kinase (AID 954; active = well fitted curve in the direction sought with a large enough effect, not every such curve was filed as active;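 note: 0% = uninhibited enzyme and -100% = no enzyme or full thiadiazolimine inhibition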). The note with it: purified human muscle pyruvate kinase, luciferase-coupled luminescence, 1 h; series mostly up to 57.5 µM. An outline of the steps: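 Luminescence from a luciferase ATP-detection/stop reagent reported PKM2 activity. Reactions contained 0.1 nM purified human enzyme, 0.5 mM PEP, 0.1 mM ADP and 7 mM MgCl2 at pH 7.2, run 1 h at RT.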
Chain of Pyruvate kinase PKM (Homo sapiens) (P14618 whole entry, looked up): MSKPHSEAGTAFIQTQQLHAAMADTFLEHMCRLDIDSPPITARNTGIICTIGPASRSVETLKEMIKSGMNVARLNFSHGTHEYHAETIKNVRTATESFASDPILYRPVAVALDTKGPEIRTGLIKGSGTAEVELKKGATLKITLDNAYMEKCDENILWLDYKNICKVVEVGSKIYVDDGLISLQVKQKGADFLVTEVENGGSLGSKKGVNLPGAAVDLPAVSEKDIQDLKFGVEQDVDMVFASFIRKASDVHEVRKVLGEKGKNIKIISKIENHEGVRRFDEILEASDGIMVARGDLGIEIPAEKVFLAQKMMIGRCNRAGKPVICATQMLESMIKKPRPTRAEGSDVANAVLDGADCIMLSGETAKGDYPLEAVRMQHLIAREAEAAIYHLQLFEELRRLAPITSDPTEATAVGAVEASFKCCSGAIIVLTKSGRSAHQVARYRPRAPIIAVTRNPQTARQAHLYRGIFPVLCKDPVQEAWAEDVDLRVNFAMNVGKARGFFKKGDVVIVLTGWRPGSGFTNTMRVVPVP

Experiment [10] addresses Alpha-galactosidase A (Homo sapiens) (UniProt P06280). The experiment in a line: Counterscreen for Glucocerebrosidase Inhibitors: qHTS Assay for Human alpha-Galactosidase at pH 4.5 (AID 992). Note: 0% is about no effect. The note with it: purified enzyme, fluorogenic substrate; series mostly up to 76.9 µM. In a few lines: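 Enzyme at 2 nM final was combined with compound (0.7 nM to 77 uM) and 80 uM 4-methylumbelliferyl alpha-D-galactopyranoside in 50 mM citric acid, 0.005% Tween-20, pH 4.5. After 20 min at room temperature, fluorescence was read (Ex 365/Em 440 nm); AC50 came from Hill fits.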
Background: The purpose of a counterscreen is to sort out artefacts and off-target activity.

For experiment [11], the target named is alpha-glucosidase (Oryza sativa, rice) (UniProt Q653V4). The experiment in a line: Counterscreen for Glucocerebrosidase Inhibitors: qHTS Assay for Rice alpha-Glucosidase at pH 5.0 (AID 997).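 Note: 0% = full activity with enzyme and -100% = basal without enzyme.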 Particulars: rice alpha-glucosidase enzyme activity; series mostly up to 76.9 µM. An outline of the steps:
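Rice alpha-glucosidase (4 nM final) with 400 uM 4-methylumbelliferyl-alpha-D-glucopyranoside in citrate buffer pH 5.0, 20 min at room temperature, stopped at pH 10; fluorescence 365/440 nm, compounds 0.7 nM–77 uM, AC50 from Hill fits.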

Experiment [12] has as its target Glucocorticoid receptor (Homo sapiens) (UniProt P04150). The experiment in a line: GR-GFP Redistribution (AID 450;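 active = compounds whose dose series gives a full or clear partial fitted curve of increased nuclear translocation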; note: potency is the fitted concentration of half-maximal effect). The note with it: U2OS GR-GFP nuclear translocation, laser cytometry, 2 h.
Experiment [13] can be described thus: qHTS Assay for Identification of Small Molecule Antagonists for NFkB Signaling Pathway (AID 895; active = well fitted inhibition curve with a large enough effect in the signal ratio, with a control signal flat, not every such curve was filed as active; the % refers to the signal ratio; note: % is set by controls: 0 for no effect and ±100 for the full control effect). Particulars: NFkB beta-lactamase reporter cells, FRET ratio 460/530, stimulated with 10 pM TNF alpha; series mostly up to 38.3 µM. In a few lines: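 ME-180 NFkB-bla cells (beta-lactamase under NFkB response element), plated overnight, treated with compound then 10 pM TNF alpha (about EC50) for 5 hrs at 37 C. LiveBLAzer FRET read at 460/530 nm emission, 405 nm excitation.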

The target of experiment [14] is Mitogen-activated protein kinase 10 (Mus musculus) (UniProt Q61831). Put plainly: JNK3 AlphaScreen Assay (AID 530; active = well fitted curve in either direction with a large enough effect, not every such curve was filed as active). Particulars: JNK3 lysate, c-Jun phosphorylation; series mostly up to 11.4 µM. An outline of the steps:
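qHTS format: compounds tested as titrations against IL-1beta/TNF-alpha-activated HepG2 lysate JNK3 with biotin-GST-cJun substrate and 10 uM ATP at room temperature. Loss of anti-phospho-cJun AlphaScreen signal indicates inhibition.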
For orientation: Bead proximity is the source of the signal in Alpha formats.

Experiment [15] addresses Guanine nucleotide-binding protein G(i) subunit alpha-1 (Homo sapiens) (UniProt P63096). The experiment in a line: qHTS Assay for Inhibitors of RGS12 GoLoco Motif Activity (Green Fluorophore) (AID 879).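 Note: 0% = labeled peptide with Gαi1 and full inhibition = labeled peptide alone without protein; negative values mean loss of peptide binding seen as reduced polarization.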 The note with it: Galphai1/FITC-RGS12 GoLoco peptide, fluorescence polarization; series mostly up to 57.1 µM. In a few lines: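 Fluorescence polarization assay: 50 nM Gαi1 with 10 nM FITC-labeled RGS12 GoLoco peptide in 10 mM Tris pH 7.5, 150 mM NaCl, 0.1 mM GDP, 0.05% NP40, 10 min at room temperature with compound.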

Experiment [16] has as its target Cytochrome P450 2C19 (Homo sapiens) (UniProt P33261). Put plainly: qHTS Assay for Inhibitors and Substrates of Cytochrome P450 2C19 (AID 899). Note: % is set by controls: 0 for no effect and ±100 for the full control effect; nearly all actives have a fitted effect of over 60% in size. Particulars: recombinant CYP2C19, luciferin-H EGE luminescence; series mostly up to 11.4 µM. In a few lines: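 Luminescent read-out of luciferin formed from Luciferin-H EGE (10uM, equal to KM). Enzyme 5nM in 50mM KPO4; compound added, 10 min at 37C, then NADPH regenerating system for 60 min at 37C. Full inhibition defined by 57uM ketoconazole.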

Experiment [17] concerns the target Muscarinic acetylcholine receptor M1 (Rattus norvegicus) (UniProt P08482). The experiment in a line: qHTS Assay for Antagonists of Acetylcholine Muscarinic M1 Receptor: Measurement of IP-One Response (AID 944). Note: nearly all actives have a fitted effect of over 75% in size. The note with it: CHO-M1 cells, IP-One HTRF, antagonist mode; series mostly up to 46.1 µM. In a few lines: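 CHO cells expressing rat M1 receptor, recovered overnight, were pre-incubated 10 min with compound, then stimulated 30 min with carbachol at EC80 (200 nM) in LiCl-containing buffer, pH 7.4. IP1 accumulation was read by HTRF (620/665 nm).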

The target is the same in experiment [18]. Put plainly: qHTS Assay for Antagonists of Acetylcholine Muscarinic M1 Receptor: Kinetic Measurement of Intracellular Calcium Response (AID 943).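 Note: Fluo-4 calcium signal as peak divided by basal fluorescence over 4 min; nearly all actives have a fitted effect of over 75% in size.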 Particulars: M1-expressing cells, kinetic intracellular calcium fluorescence; series mostly up to 35.3 µM. In a few lines:
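CHO cells stably expressing rat M1 were loaded with no-wash Fluo-4 dye for 1 h at 37C, pre-incubated 10 min with compound, then challenged with EC80 carbachol (100 nM final); kinetic calcium read 4 min, peak/basal ratio.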

Chain of Muscarinic acetylcholine receptor M1 (Rattus norvegicus) (P08482 whole entry, looked up): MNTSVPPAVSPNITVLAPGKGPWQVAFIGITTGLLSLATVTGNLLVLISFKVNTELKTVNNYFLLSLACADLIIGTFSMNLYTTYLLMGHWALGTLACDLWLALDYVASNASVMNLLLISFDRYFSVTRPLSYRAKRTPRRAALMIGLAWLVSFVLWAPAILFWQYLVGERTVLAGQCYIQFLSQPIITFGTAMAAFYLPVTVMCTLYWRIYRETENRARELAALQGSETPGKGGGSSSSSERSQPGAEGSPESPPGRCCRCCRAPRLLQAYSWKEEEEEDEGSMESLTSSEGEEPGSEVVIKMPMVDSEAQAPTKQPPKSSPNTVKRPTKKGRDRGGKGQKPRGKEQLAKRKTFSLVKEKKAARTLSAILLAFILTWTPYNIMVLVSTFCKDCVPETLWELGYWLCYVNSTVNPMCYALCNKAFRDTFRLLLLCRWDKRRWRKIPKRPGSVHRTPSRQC
Chain of 3',5'-cyclic-AMP phosphodiesterase 4B (Homo sapiens) (Q07343 whole entry, looked up): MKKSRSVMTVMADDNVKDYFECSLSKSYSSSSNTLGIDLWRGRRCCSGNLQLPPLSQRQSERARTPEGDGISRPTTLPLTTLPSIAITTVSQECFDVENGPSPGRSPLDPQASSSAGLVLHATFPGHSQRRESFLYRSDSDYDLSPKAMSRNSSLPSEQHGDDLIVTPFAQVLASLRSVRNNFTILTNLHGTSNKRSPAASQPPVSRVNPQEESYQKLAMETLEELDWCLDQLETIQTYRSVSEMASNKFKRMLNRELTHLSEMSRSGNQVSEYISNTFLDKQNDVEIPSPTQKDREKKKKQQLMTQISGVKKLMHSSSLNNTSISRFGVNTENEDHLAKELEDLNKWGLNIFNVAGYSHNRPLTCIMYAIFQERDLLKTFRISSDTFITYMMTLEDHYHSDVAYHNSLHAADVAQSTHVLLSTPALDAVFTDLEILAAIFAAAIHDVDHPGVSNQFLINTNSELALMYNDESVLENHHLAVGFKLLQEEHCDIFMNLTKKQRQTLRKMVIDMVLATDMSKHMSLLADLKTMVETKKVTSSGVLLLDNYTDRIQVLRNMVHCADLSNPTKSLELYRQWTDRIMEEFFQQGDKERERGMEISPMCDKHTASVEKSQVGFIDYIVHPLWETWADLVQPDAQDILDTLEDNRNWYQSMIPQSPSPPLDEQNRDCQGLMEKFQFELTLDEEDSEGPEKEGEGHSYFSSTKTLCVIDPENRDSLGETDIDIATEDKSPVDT
Chain of Alpha-galactosidase A (Homo sapiens) (P06280 whole entry, looked up): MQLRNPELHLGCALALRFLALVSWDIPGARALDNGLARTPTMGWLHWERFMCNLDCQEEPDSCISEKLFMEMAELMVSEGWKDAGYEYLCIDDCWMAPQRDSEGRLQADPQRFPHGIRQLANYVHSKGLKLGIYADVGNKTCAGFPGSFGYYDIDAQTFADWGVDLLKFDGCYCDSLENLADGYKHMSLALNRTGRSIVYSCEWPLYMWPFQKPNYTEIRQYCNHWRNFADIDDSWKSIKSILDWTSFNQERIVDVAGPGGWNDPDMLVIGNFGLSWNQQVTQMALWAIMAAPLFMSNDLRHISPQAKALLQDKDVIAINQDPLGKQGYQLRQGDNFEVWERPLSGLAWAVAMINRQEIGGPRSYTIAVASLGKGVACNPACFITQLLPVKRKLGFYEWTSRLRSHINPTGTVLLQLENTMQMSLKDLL
Chain of Cytochrome P450 1A2 (Homo sapiens) (P05177 whole entry, looked up): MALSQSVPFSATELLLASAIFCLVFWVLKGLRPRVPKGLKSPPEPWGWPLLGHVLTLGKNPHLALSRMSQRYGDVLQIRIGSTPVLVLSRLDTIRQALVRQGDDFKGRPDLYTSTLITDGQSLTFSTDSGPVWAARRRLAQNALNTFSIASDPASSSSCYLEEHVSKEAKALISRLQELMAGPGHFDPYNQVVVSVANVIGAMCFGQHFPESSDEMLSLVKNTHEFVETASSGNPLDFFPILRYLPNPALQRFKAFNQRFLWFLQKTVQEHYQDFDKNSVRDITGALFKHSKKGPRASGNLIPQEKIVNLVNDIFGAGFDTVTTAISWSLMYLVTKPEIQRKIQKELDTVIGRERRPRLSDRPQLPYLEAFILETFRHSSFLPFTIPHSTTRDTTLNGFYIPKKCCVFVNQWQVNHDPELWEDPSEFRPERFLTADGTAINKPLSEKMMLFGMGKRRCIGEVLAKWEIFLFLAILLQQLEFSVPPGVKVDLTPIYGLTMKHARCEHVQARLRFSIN
Chain of Glucocorticoid receptor (Homo sapiens) (P04150 whole entry, looked up, the tested form may be a part): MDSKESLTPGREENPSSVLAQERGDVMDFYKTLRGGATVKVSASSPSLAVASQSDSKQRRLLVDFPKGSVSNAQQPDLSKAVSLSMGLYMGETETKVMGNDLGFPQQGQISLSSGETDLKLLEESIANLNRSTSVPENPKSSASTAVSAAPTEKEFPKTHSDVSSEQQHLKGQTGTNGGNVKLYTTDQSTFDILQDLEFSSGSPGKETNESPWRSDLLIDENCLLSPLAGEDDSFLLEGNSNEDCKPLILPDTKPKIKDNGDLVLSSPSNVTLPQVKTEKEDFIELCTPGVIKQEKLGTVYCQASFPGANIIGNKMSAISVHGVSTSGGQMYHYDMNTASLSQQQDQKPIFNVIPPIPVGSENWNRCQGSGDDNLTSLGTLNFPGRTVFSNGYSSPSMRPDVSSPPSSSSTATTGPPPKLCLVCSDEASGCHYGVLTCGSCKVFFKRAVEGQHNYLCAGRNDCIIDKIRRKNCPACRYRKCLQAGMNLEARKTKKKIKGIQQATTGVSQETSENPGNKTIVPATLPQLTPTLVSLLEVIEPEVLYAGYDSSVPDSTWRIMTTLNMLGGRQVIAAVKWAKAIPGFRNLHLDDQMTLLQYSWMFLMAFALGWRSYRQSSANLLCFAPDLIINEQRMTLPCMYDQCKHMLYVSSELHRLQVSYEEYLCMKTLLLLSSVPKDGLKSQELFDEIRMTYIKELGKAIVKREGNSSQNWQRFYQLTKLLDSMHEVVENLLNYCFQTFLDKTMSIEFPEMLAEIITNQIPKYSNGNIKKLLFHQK
Chain of Pyruvate kinase (Leishmania mexicana) (Q27686 2-499 E452W): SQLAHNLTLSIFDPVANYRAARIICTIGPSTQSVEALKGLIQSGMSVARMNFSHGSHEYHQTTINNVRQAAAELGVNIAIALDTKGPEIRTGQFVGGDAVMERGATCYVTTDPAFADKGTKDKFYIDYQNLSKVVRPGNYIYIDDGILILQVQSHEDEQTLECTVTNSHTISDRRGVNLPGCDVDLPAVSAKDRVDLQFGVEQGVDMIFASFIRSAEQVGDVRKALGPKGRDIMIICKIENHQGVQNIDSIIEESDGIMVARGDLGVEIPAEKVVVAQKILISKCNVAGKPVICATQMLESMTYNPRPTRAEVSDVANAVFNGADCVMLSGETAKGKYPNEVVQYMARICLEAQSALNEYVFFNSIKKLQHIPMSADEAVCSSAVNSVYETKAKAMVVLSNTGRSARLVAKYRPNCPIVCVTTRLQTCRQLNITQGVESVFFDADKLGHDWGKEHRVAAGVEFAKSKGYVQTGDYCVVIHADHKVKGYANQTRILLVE
Chain of Guanine nucleotide-binding protein G(i) subunit alpha-1 (Homo sapiens) (P63096 whole entry, looked up): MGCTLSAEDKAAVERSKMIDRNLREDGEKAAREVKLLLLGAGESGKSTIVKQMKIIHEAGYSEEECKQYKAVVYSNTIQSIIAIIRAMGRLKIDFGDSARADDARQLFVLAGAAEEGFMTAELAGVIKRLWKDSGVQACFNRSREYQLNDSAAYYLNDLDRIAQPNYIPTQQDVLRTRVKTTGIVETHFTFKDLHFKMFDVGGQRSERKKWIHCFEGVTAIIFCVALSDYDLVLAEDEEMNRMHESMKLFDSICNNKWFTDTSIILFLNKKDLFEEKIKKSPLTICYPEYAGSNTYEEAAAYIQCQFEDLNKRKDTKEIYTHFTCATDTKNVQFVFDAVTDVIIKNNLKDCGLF
Chain of Cytochrome P450 2C19 (Homo sapiens) (P33261 whole entry, looked up): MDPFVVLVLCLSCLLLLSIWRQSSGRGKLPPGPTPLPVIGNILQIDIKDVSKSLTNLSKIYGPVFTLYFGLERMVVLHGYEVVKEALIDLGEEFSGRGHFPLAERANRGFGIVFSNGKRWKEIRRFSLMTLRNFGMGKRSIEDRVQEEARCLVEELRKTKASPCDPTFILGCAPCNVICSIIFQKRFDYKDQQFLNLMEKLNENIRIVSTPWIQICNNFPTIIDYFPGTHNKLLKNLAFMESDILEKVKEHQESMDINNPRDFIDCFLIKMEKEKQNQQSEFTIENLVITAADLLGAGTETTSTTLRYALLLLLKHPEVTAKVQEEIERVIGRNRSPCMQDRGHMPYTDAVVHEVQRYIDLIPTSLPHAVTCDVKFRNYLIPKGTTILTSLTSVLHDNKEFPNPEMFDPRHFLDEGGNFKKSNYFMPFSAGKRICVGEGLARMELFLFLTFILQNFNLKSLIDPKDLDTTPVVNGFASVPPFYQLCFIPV

As to `C[C@@]12C=CC(=O)C=C1CC[C@@H]1C2=CC[C@]2(C)[C@@H]1CC[C@H]2C(=O)CN1CCN(c2cc(N3CCCC3)nc(N3CCCC3)n2)CC1`, the activity change, negative = inhibition in experiment [1] was 13.8% [at 38 µM]; in experiment [3], -21.1% [at 38 µM]. Further, the Potency is 12.6 µM (active) in [2] and above 46 µM in experiment [5]. In addition, the activity, negative = inhibition in experiment [4] is 9.08% [at 38 µM]. Further, the Potency entry in [6] and in experiment [11] was “inactive” in each case. Moreover, the compound was called inactive in [7], in [8], in experiment [9] and in experiment [10].
Regarding `C[C@@H]1C(=O)N(C)C(=O)c2nc[nH]c21`, the activity change, negative = inhibition in experiment [1] was -6.31% [at 38 µM]; in experiment [3], -19.2% [at 38 µM]. For the same compound, the Potency entry in [2], in experiment [6], in experiment [13] and in experiment [11] was “inactive” throughout. For the same compound, the activity, negative = inhibition in [4] is 15% [at 38 µM]. For the same compound, the Potency in [12] and in experiment [5] was above 46 µM throughout. In addition, the compound was called inactive in [7], in [8] and in experiment [10].
With `C[C@@H](C(=O)O)c1ccc(C[C@@H]2CCCC2=O)cc1`, the activity change, negative = inhibition is 14.5% [at 38 µM] in experiment [1] and 11.1% [at 38 µM] in [3]. The Potency result in [2], in [14], in [6], in [13], in experiment [16] and in [17] was “inactive” in each case. Also, the Potency entry in [11] was “inactive”. Also, the activity, negative = inhibition in [4] is 8.58% [at 38 µM]. The outcome in [15], in [7], in [8] and in [10] was inactive.
For the compound `Nc1ncnc2c1nc(Br)n2[C@@H]1O[C@H]2COP(=O)(O)O[C@@H]2[C@H]1O`, the activity change, negative = inhibition is -7.65% [at 38 µM] in [1] and 6.13% [at 38 µM] in experiment [3]. For the same compound, the Potency entry in experiment [2], in experiment [14], in experiment [6], in experiment [13], in experiment [18] and in experiment [17] was “inactive” in each case. For the same compound, the Potency result in experiment [11] is “inactive”. Also, in [4], the activity, negative = inhibition is 4.8% [at 38 µM]. Also, in experiment [12], the Potency was 2.43 µM (active). In addition, the compound was called inactive in experiment [7], in experiment [8], in [9] and in experiment [10].

The record behind these values is PubChem BioAssay (NCATS).
